This is an account of results in ChEMBL document CHEMBL2218924, “A broad activity screen in support of a chemogenomic map for kinase signalling research and drug discovery” (Biochem J, 2013).

For assay [1], the target named is T1, Serine/threonine-protein kinase BRSK1 (Homo sapiens) (UniProt Q8TDC3).
T1 sequence (whole entry): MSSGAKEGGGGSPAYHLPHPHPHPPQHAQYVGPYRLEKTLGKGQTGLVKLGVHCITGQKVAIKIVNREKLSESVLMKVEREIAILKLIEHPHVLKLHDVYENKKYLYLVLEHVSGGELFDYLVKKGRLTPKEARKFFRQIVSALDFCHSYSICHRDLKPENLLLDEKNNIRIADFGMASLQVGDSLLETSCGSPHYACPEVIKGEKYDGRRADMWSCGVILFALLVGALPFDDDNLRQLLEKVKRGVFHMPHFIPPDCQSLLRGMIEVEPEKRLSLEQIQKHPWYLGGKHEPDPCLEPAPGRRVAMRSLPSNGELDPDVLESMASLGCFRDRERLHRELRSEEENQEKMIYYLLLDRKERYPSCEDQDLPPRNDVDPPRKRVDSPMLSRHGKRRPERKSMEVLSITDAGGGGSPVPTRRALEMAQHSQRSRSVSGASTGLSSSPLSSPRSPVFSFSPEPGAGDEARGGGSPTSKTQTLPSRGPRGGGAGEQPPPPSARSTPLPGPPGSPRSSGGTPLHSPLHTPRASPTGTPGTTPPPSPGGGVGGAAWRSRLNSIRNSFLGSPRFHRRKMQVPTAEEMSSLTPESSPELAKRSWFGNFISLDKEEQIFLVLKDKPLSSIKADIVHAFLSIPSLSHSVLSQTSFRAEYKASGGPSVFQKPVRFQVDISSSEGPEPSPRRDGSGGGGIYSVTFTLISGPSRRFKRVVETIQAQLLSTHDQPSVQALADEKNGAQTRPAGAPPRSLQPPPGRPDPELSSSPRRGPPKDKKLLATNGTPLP
The conditions noted are these: at 1 µM.

Assay [2] concerns the target T1, Serine/threonine-protein kinase BRSK1 (Homo sapiens). The settings on record: at 10 µM.
Assay [3] concerns the target T2, Serine/threonine-protein kinase BRSK2 (Homo sapiens) (UniProt Q8IWQ3).
T2 sequence (whole entry): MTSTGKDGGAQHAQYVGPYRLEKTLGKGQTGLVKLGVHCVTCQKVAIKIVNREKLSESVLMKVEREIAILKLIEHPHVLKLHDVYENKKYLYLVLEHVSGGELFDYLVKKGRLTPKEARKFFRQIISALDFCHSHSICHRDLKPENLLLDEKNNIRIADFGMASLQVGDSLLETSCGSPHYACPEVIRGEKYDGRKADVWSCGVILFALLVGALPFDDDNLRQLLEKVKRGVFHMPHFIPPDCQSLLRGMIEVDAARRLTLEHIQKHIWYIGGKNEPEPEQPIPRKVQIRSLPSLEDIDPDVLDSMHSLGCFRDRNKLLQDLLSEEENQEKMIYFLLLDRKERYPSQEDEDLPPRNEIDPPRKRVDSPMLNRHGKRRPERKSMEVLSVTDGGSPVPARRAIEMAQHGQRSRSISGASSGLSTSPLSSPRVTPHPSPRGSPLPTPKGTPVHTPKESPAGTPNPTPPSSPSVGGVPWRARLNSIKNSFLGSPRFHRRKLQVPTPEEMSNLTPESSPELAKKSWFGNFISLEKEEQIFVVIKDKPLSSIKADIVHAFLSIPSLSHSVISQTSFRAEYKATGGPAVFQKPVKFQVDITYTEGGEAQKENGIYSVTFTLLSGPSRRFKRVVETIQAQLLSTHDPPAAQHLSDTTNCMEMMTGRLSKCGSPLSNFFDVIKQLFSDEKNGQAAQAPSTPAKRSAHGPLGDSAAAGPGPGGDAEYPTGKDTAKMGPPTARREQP
The conditions noted are these: at 1 µM.

Assay [4] addresses T2, Serine/threonine-protein kinase BRSK2 (Homo sapiens). The conditions noted are these: at 10 µM.
Assay [5] concerns the target T3, Cyclin-dependent kinase 1/cyclin B1 (Homo sapiens) (UniProt P06493+P14635). The settings on record: at 1 µM.
Assay [6] concerns the target T3, Cyclin-dependent kinase 1/cyclin B1 (Homo sapiens). The conditions noted are these: at 10 µM.
The target of assay [7] is T4, Cyclin-dependent kinase 2/cyclin A (Homo sapiens) (UniProt P24941+P20248+P78396). The settings on record: at 1 µM.
Assay [8] addresses T4, Cyclin-dependent kinase 2/cyclin A (Homo sapiens). The conditions noted are these: at 10 µM.
The target of assay [9] is T5, Cyclin-dependent kinase 2/cyclin E (Homo sapiens) (UniProt P24864+P24941+O96020). The conditions noted are these: at 1 µM.
Assay [10] concerns the target T5, Cyclin-dependent kinase 2/cyclin E (Homo sapiens). The conditions noted are these: at 10 µM.
The target in assay [11] is T6, CDK3/cyclin E (Homo sapiens) (UniProt P24864+O96020+Q00526). The conditions noted are these: at 1 µM.
In assay [12] the target is T6, CDK3/cyclin E (Homo sapiens). The conditions noted are these: at 10 µM.
For assay [13], the target named is T7, Cyclin-dependent kinase 5/CDK5 activator 1 (Homo sapiens) (UniProt Q00535+Q15078). The conditions noted are these: at 1 µM.
The target of assay [14] is T7, Cyclin-dependent kinase 5/CDK5 activator 1 (Homo sapiens). The settings on record: at 10 µM.
For assay [15] the target is unchanged. The settings on record: at 1 µM. This is another data set of the same source.
The target is the same in assay [16]. The conditions noted are these: at 10 µM. This is another data set of the same source.
Assay [17] has as its target T8, CDK6/cyclin D3 (Homo sapiens) (UniProt P30281+Q00534). The settings on record: at 1 µM.
Assay [18] concerns the target T8, CDK6/cyclin D3 (Homo sapiens). The settings on record: at 10 µM.
Assay [19] concerns the target T9, Cyclin-dependent kinase 7/ cyclin H (Homo sapiens) (UniProt P51946+P50613). The settings on record: at 1 µM.
Assay [20] concerns the target T9, Cyclin-dependent kinase 7/ cyclin H (Homo sapiens). The settings on record: at 10 µM.

T6 sequence (O96020 whole entry, looked up): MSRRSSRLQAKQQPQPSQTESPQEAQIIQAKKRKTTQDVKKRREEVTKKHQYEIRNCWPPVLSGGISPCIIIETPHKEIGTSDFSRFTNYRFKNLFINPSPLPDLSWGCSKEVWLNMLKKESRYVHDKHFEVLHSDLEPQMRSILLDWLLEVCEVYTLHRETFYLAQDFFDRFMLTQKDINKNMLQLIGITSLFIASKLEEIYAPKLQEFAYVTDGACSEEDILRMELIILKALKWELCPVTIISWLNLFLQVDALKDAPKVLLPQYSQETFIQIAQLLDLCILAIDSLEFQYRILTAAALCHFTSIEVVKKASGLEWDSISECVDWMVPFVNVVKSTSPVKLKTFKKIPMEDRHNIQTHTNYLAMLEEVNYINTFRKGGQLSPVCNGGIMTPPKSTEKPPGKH
T6 sequence (P24864 whole entry, looked up): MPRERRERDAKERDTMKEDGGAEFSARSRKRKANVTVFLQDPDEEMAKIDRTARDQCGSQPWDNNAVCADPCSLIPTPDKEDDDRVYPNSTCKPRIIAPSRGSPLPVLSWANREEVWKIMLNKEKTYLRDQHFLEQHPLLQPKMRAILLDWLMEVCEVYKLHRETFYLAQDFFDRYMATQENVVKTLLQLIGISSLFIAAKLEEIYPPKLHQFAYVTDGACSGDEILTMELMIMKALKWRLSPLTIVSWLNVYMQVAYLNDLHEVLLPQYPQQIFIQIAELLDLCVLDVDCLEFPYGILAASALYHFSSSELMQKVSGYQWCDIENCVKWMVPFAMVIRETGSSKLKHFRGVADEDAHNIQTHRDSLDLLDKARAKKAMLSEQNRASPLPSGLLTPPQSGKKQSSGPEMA
T6 sequence (Q00526 whole entry, looked up): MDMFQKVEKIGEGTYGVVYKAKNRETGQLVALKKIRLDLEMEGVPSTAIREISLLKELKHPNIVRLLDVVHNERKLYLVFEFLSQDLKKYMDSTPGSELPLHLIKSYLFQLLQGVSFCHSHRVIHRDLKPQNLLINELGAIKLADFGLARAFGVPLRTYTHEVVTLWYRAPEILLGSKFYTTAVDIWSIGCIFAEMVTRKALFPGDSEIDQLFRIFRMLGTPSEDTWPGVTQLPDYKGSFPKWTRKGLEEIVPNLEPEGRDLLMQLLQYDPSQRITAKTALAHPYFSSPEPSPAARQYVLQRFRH
T7 sequence (Q00535 whole entry): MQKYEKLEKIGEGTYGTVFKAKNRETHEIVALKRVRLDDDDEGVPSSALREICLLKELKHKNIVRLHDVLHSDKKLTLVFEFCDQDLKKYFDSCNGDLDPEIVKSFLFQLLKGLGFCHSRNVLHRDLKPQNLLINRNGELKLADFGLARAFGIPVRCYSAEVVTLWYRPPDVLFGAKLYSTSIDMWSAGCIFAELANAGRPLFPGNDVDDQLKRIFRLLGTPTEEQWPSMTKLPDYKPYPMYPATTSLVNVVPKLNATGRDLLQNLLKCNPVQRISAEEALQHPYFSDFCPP
T7 sequence (Q15078 99-307 partner limits assumed): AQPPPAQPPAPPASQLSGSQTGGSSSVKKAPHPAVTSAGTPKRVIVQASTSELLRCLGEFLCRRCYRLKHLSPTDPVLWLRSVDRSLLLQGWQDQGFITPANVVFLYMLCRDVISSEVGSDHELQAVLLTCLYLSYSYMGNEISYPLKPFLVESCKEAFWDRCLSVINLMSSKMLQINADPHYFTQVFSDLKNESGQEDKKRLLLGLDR
T3 sequence (P06493 whole entry, looked up): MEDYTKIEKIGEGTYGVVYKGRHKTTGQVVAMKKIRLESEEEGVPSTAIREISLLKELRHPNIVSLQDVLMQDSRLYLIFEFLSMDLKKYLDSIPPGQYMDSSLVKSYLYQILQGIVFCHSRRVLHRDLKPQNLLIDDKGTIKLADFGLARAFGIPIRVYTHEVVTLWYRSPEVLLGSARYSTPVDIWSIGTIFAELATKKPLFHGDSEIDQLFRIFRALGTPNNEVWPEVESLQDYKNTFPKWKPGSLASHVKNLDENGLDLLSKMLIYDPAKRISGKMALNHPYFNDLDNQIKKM
T3 sequence (P14635 whole entry, looked up): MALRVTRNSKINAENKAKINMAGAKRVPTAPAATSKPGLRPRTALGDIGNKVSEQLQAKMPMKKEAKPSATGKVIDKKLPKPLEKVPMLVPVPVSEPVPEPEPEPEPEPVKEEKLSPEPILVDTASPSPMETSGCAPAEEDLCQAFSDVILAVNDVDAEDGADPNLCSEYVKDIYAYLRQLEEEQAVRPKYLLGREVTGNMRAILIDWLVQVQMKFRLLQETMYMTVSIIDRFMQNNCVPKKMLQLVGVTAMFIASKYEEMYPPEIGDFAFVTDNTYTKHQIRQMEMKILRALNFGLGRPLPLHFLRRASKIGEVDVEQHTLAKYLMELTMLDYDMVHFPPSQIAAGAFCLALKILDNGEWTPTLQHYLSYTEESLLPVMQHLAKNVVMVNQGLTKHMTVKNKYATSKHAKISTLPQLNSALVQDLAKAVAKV

For `O=C1Nc2ccccc2/C1=C1/Nc2ccccc2/C1=N\OCCC(O)CO` (stereo not given), the residual activity in assay [1] worked out at 26%; in assay [2], 39%; in [3] it was 33%; in assay [4] it was 4%; in assay [5], 25%; in assay [6], 6%. Further, the residual activity in [7] was 12%; in assay [8], 11%; in assay [9], 9%; in assay [10], 4%; in [11] it was 21%; in [12], 2%. The residual activity in assay [13] was 4%; in [14], 4%; in assay [15], 6%; in [16] it was 5%; in assay [17] it was 16%; in assay [18], 4%. Besides, the residual activity turned out to be 19% in assay [19] and 2% in assay [20].

For `CC(C)n1cnc2c(NCc3ccccc3)nc(NCCCO)nc21`, the residual activity was determined as 105% in assay [1]; 100% in assay [2]; 110% in assay [3]; 99% in assay [4]; 90% in assay [5]; 55% in assay [6]. The residual activity in assay [7] was determined as 58%; in assay [8], 11%; in [9], 39%; in [10], 8%; in [11], 71%; in assay [12], 23%. Also, the residual activity in assay [13] stood at 40%; in assay [14] it was 8%; in [15] it was 53%; in assay [16], 8%; in [17] it was 94%; in assay [18], 86%. Also, the residual activity in assay [19] came to 62%; in assay [20], 12%.

For the compound `Cn1cnc2cc3c(Nc4cccc(Br)c4)ncnc3cc21`, the residual activity in assay [1] amounted to 58%; in assay [2] it was 13%; in assay [3], 91%; in [4] it was 62%; in [5] it was 103%; in assay [6], 94%. Further, the residual activity in assay [7] is 132%; in assay [8] it was 87%; in assay [9], 110%; in assay [10] it was 102%; in assay [11], 102%; in [12], 81%. In addition, the residual activity in assay [13] was determined as 96%; in assay [14] it was 104%; in assay [15], 98%; in assay [16], 90%; in [17], 99%; in assay [18], 92%. The residual activity in [19] came to 84%; in assay [20], 102%.

Turning to `Oc1ccc(Nc2nc(-c3ccc(Cl)cc3)cs2)cc1`, the residual activity in assay [1] is 81%; in assay [2] it was 90%; in assay [3], 125%; in [4] it was 126%; in assay [5] it was 111%; in [6] it was 84%. The residual activity amounted to 101% in assay [7]; 78% in assay [8]; 100% in [9]; 93% in assay [10]; 108% in assay [11]; 80% in assay [12]. Further, the residual activity in assay [13] was determined as 102%; in assay [14], 90%; in [15] it was 120%; in [16] it was 98%; in assay [17], 112%; in assay [18], 101%. The residual activity in assay [19] amounted to 106%; in assay [20], 89%.

For `COc1cccc(-c2cc(=O)c3ccccc3o2)c1N`, the residual activity in assay [1] was determined as 101%; in assay [2], 103%; in assay [3] it was 123%; in assay [4], 98%; in assay [5] it was 99%; in assay [6], 99%. The residual activity in [7] was 93%; in [8] it was 10%; in assay [9], 96%; in assay [10], 85%; in assay [11] it was 90%; in assay [12], 84%. For the same compound, the residual activity was determined as 102% in assay [13]; 99% in [14]; 112% in assay [15]; 89% in [16]; 102% in [17]; 100% in [18]. The residual activity in assay [19] worked out at 103%; in [20] it was 89%.

`O=C(Nc1cccc(Nc2nccc(Nc3cccc(C(F)(F)F)c3)n2)c1)C1CC1`: the residual activity in [1] came to 26%; in [2], 27%; in assay [3], 93%; in [4], 40%; in [5] it was 96%; in assay [6], 102%. Also, the residual activity in [7] amounted to 127%; in assay [8], 93%; in assay [9], 94%; in [10] it was 97%; in assay [11], 98%; in assay [12], 72%. Also, the residual activity in assay [13] amounted to 94%; in assay [14] it was 98%; in [15], 107%; in assay [16], 98%; in [17] it was 102%; in assay [18] it was 39%. Besides, the residual activity in assay [19] was 92%; in [20], 86%.
